Compounds with a hit are over-represented: about 3.5% of the library has one in this group of screens.
KCNK9 block: blocks the human KCNK9 two-pore domain potassium channel. 310,000 tested, 1.2% active. Q9NPC2. HEK293 KCNK9, FluxOR thallium flux fluorescence; stronger effect = lower value. B-score at 10 µM;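 active = ratio B-score over 3 SD below the library mean, with starting fluorescence within 5 SD of its mean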;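 also: negative B-score means less thallium flux so channel inhibition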
TMEM16A act: mouse TMEM16A channel activation, primary screen; Q8BHY3; HEK293 TMEM16A/YFP-H148Q/I152L, iodide quench fluorescence; stronger effect = lower value; B-score at 10 µM; 340,000 tested, 0.3% active;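 active = fluorescence-ratio B-score plate-corrected deviation score at least 3 library SD below zero, with starting fluorescence score within 5 deviations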;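 also: channel opened by trigger with iodide after compound preincubation; score built on the fluorescence ratio of max minus min over baseline; more negative score means more quench and so TMEM16A activation or potentiation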
Target sequence (Q8BHY3 whole entry, looked up): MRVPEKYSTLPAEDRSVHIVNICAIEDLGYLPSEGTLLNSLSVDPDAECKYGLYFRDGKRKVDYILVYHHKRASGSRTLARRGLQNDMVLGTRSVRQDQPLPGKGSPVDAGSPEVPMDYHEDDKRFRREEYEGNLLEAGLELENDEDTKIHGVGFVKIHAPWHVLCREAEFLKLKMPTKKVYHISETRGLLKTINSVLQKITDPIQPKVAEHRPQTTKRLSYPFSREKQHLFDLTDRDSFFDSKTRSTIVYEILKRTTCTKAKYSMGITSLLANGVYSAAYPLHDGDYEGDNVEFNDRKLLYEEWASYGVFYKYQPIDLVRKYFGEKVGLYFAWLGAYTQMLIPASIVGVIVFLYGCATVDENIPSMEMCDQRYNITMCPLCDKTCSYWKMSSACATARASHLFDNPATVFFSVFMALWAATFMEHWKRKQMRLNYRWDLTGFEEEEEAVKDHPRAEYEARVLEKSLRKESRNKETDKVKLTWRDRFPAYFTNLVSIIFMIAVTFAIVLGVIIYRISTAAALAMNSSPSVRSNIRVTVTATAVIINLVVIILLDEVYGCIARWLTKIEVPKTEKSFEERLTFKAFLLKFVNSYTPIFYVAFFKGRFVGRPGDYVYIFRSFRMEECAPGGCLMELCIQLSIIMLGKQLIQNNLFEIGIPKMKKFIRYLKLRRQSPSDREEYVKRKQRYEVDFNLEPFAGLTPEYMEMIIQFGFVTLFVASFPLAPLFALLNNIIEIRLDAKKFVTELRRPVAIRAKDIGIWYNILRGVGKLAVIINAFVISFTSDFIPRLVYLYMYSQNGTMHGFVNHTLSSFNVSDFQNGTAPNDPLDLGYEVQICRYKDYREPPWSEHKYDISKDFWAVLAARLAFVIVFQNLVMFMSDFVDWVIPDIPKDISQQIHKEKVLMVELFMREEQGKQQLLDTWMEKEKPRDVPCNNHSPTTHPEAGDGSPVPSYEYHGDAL
ANO1 block: inhibitors of mouse TMEM16A calcium-activated chloride channel; Q8BHY3; HEK293 TMEM16A/YFP iodide influx fluorescence, ionomycin; normalized B-score (activity score, 25-100; higher = stronger inhibition) at 10 µM; 310,000 tested, 1.2% active; AID 588511;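 active = ratio plate-corrected score three or more library SD toward inhibition, starting fluorescence score within five deviations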;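 also: score derived from kinetic fluorescence span divided by baseline fluorescence per well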
Kir21 block: inhibitors of mouse Kir2.1 inward-rectifier potassium channel; P35561; HEK293-Kir2.1, FluxOR thallium flux fluorescence; stronger effect = lower value; B-score at 10 µM; 310,000 tested, 0.85% active;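 active = fluorescence ratio B-score at or below minus 3 SD of library scores, with starting-brightness B-score within 2 SD, cut at about -4.2 in these data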;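 also: channel flux triggered by added potassium and thallium sulfate stimulus; B-score of peak minus minimum fluorescence over baseline after thallium stimulus; more negative B-score means stronger Kir2.1 block with less thallium influx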
KCNK3 block: human KCNK3 channel inhibition, primary screen; O14649; B-score at 10 µM; 340,000 tested, 0.84% active; CHO-KCNK3 thallium flux, FluxOR fluorescence; stronger effect = lower value; AID 602410;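 active = B-score under library mean minus 4 SD, starting fluorescence ratio at most library mean plus 5 SD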;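 also: more negative B-score means stronger inhibition of thallium flux through KCNK3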
Numbers stand for hits; - = inactive; . = no result shown.

SMILES	KCNK9 block	TMEM16A act	ANO1 block	Kir21 block	KCNK3 block
COc1ccc(NC(=O)Cc2ccsc2)cc1S(=O)(=O)N1CCOCC1	.	.	.	.	-
CCNC(=O)NC(=O)COC(=O)C1CSC2(C)CCC(=O)N12 (configuration not stated)	-	-	-	-	-
Cc1cc(C)cc(NC(=S)NCC2CCN(C(C)c3ccccc3)C2)c1 (configuration not stated)	-	-	-	-4.9	-
CCCn1nc(C(=O)NCc2ccc3c(c2)OCO3)c2ccccc2c1=O	-	-	-	-	-8.9
CC1(c2nnc(-c3ccc(Cl)cc3)o2)CC(c2c(Cl)cccc2Cl)=NO1 (configuration not stated)	-7.6	-	-	-	-
COc1ccc(C(C(=O)NC2CCCC2)N(Cc2cccnc2)C(=O)Cc2cccs2)c(OC)c1 (configuration not stated)	-	-	-	-	-
CC(Nc1ccc(Cl)cc1)C(=O)NN (configuration not stated)	-	-	-	-	-
COc1ccc(NS(=O)(=O)c2cc3c(cc2C)N(C)CCO3)cc1	-	-	-	-	-
CCOC(=O)c1ccc(NC(=S)N2CCSC2c2ccc(Cl)cc2)cc1 (configuration not stated)	-	-7.7	100	-	-
COc1ccc(Nc2nc(N3CCCCC3)nc3ccccc23)c(OC)c1	-	-	-	-6.96	-
CN(C)c1cccc(C(=O)NCCCSc2ccccc2)c1	-	-	-	-	-
Cc1nn(-c2ccc(C(F)(F)F)cn2)c(C)c1Oc1ccccc1O	-	-34	-	-	-
Cc1c(C(=O)N2CCN(S(=O)(=O)c3ccccc3F)CC2)oc2c(Cl)cccc12	.	-	.	.	-
COc1ccccc1NC(=O)CSc1c2c(nc3ccccc13)CCC2	-	-	-	-10	-
CCCc1nc2ccc(NC(C)=O)cc2c(=O)n1Cc1cccc(Cl)c1	-	-	-	-	-
O=[N+]([O-])c1ccccc1/C=N/N1CCN(c2ccc(Cl)cc2)CC1	-7.7	-	-	-	-
COc1ccc(N2C(=O)CSC2c2ccc(F)c(F)c2)cc1 (configuration not stated)	-	-8.5	-	-	-
COc1ccccc1NC(=O)c1ccc(NC(=O)CSc2ncn[nH]2)cc1	-	-	-	-	-
CCOC(=O)c1c(NC(=O)CSc2nc3cc(Cl)ccc3c(=O)n2Cc2ccco2)sc(C(=O)N(C)C)c1C	-	-	-	-	-
O=C(O)c1ccccc1-c1ccccc1C(=O)NCc1ccccc1Cl	-	-	-	-	-
NC(=O)Cn1nc([N+](=O)[O-])nc1Oc1ccccc1F	-	-	-	-	-
O=C1C(=C(I)I)c2ccccc2-c2ccccc21	.	-	.	.	-9.4
CC(C)Oc1ccc(CNC(=O)CC(c2ccccc2)c2cc(Cl)ccc2O)cc1 (configuration not stated)	-7.32	-	100	-	-
CCOc1ccccc1C(=O)NC(C(=O)N(C)c1c(N)n(Cc2ccccc2)c(=O)[nH]c1=O)C(C)C (configuration not stated)	.	-	.	.	-
COc1ccc(CN(C)C(c2ccccc2)c2nnnn2-c2ccccc2C)c(OC)c1C (configuration not stated)	-7.9	-	-	-	-
SMILES	KCNK9 block	TMEM16A act	ANO1 block	Kir21 block	KCNK3 block
COc1ccccc1NC(=O)CC(=O)c1cccc([N+](=O)[O-])c1	-	.	-	-	-
O=C(CN(Cc1ccc(F)cc1)S(=O)(=O)c1ccc(S(=O)(=O)N2CCOCC2)cc1)Nc1ccccc1	-	-	-	-	-
COc1ccc(CNC(=O)c2cc(-c3ccco3)on2)cc1	-	-	-	-	-
O=C(C[n+]1ccc(Cc2ccccc2)cc1)Nc1ccccc1	-	-	-	-	-
O=C(Nc1cc(-c2ccccc2)sc1C(=O)O)c1cccc(F)c1	-	-	100	-	-
COc1cccc(NC(=O)c2oc3ccccc3c2NC(=O)c2ccc3c(c2)OCO3)c1	-7.9	-	-	-	-
COc1oc(C(=O)NC2CCCCC2)c(-c2ccc(Cl)cc2)c1S(=O)(=O)c1ccccc1	.	-	.	.	-
N=c1n(Cc2ccccc2)c2ccccc2n1CC(O)COc1ccc(Cl)cc1Cl (configuration not stated)	-	-	.	-	-
CCN(CC)c1nc(N2CCOCC2)nc2ccccc12	-	-	-	-	-
O=C(Nc1ccc(S(=O)(=O)N2CCCC2)cc1)c1c(F)cccc1F	-	-	-	-	-
CC(C)(C)CC(C)(C)c1ccc(OCCOCC[N+](C)(C)Cc2ccccc2)cc1	.	-	25	.	-
CCN(CC)S(=O)(=O)c1cc(NC(=O)c2ccc(-n3cncn3)c([N+](=O)[O-])c2)ccc1C	-	-	100	-	-
CCOc1ccc(S(=O)(=O)N2CCCC(C(=O)N3CCOCC3)C2)cc1Cl (configuration not stated)	-	-	-	-	-
C=CCn1c(SCc2ccccc2C#N)nnc1-c1cc(Br)ccc1O	-	-	-	-8.3	-
Cc1cc(OCC(=O)N(C)Cc2ccccc2)ccc1Br	-7.3	-	-	-	-
CC(=O)N(CN1C(=O)c2ccccc2C1=O)c1cccc(C)c1	-	-	-	-	-
CC(C)N1C(=S)SC(C)(C)C1n1oc(=O)n(-c2cccc(Cl)c2)c1=O (configuration not stated)	-	-	-	-	-
CCOc1ccc(CN(C)C(=O)CN2C(=O)NC(c3ccccc3)(c3ccccc3)C2=O)cc1	.	-	.	.	-
C=C1C(=O)C23CCC4C(C)(C(=O)OC)CCCC4(C)C2CCC1(O)C3 (configuration not stated)	.	-8.6	.	.	-
O=C(CCCCCN1C(=O)[C@@H]2Cc3ccccc3CN2C1=O)Nc1cccc(F)c1	-	-	25	-	-
CCOC(=O)/C(C#N)=C/c1c(N2CCN(CC)CC2)nc2c(C)cccn2c1=O	-	-	-	-	-
Cc1cccc(OCC(O)Cn2c(=N)n(Cc3ccccc3)c3ccccc32)c1 (configuration not stated)	-	-	-	-10	-
CCN(C(=O)COC(=O)c1cc(S(=O)(=O)N(C)C)ccc1Cl)C1CCS(=O)(=O)C1 (configuration not stated)	-	-	-	-	-
COc1cc(CN2CCN(Cc3ccc(SC)cc3)CC2)cc(OC)c1O	-	-	-	-	-
Cn1nccc1C(=O)Oc1ccc(/C=N/NC(=O)c2ccccc2O)cc1	-	-	-	-	-
Cc1ccc(C(=O)Oc2ccccc2N2C(=O)C3C4CCC(C4)C3C2=O)cc1 (configuration not stated)	-	-	-	-	-
O=Cc1cccn1-c1nccc(-c2ccco2)n1	-	-	-	-	-

Screens deposited in PubChem by Johns Hopkins Ion Channel Center.
